This excerpt belongs to a sample that is enriched for hits.
LmPK inhibitor: inhibitors of Leishmania mexicana pyruvate kinase; Q27686; purified LmPK, Kinase-Glo ATP luminescence, 1 h; Potency, µM (doses to about 57.5 µM), for inactives: at the highest dose activity change, negative = inhibition, actives largely listed as inhibitors; hit rate 0.37% among 290,000; AID 1721; also: potency is read from the fitted curve at half-maximal effect; % is scaled to controls: 0 for no effect and ±100 for the full control effect
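0.1 nM LmPK, 0.5 mM PEP, 0.1 mM ADP; 50 mM imidazole pH 7.2, 7 mM MgCl2, 50 mM KCl; 1 h RT. Kinase-Glo luminescence readout, normalized to no-enzyme (full inhibition) and uninhibited wells.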
CHX counter: affects cycloheximide protein synthesis inhibition readout, counter-screen; cell reporter, cycloheximide protein synthesis inhibition counterscreen; max response, %; hit rate 12% among 300,000; AID 2314; in the data active = max response mostly above about 13%, no sharp cut-off; inactive = mostly below about 14%; also: read at 38.3 µM for the half of the compounds with a filed dose; 0% is about no effect
Sm TGR block: inhibitors of Schistosoma mansoni thioredoxin glutathione reductase; Q962Y6; Potency, µM (top dose mostly 114 µM), without a hit: top-dose activity change, negative = inhibition, actives largely listed as inhibitors; purified TGR, DTNB reduction, TNB absorbance 405 nm; hit rate 3% among 360,000; AID 485364; also: potency is read from the fitted curve at half-maximal effect; % is scaled to controls: 0 for no effect and ±100 for the full control effect; nearly all actives have a fitted effect of over 60% in size
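TGR 20 nM + NADPH 100 uM (dispensed conc.), cpd preinc 15 min RT; start with NADPH (500 uM addition) then DTNB (15 mM addition). Kinetic TNB absorbance, 405 nm filter. Four-parameter Hill fit across titration.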
TbPYK inhibitor: inhibitors of Trypanosoma brucei pyruvate kinase. Q57TT1. TbPYK enzyme, Kinase-Glo Plus ATP luminescence, 45 min. Potency, µM (titrated, usually from 76.8 µM), inactives show at the highest dose activity, negative = inhibition, most hits filed as inhibitors. hit rate 0.12% among 410,000. AID 624173; also: potency is read from the fitted curve at half-maximal effect; % is scaled to controls: 0 for no effect and ±100 for the full control effect; nearly all actives have a fitted effect of over 50% in size
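Readout: single end-point luminescence (Kinase-Glo Plus, 10 min). Reaction conditions were TbPYK/substrate plus 130 uM ADP, 45 min at RT, pH 7.2 TEA buffer. No-enzyme wells served as controls, and data were normalized before concentration-response fitting.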
FBPA Giardia inh: blocks Giardia fructose-bisphosphate aldolase activity | hit rate 0.71% among 290,000 | Potency, µM (top dose mostly 59.6 µM), inactives show top-dose activity, negative = inhibition, hits mostly inhibitors | A8B2U2 | purified Giardia FBPA; also: potency is read from the fitted curve at half-maximal effect; % is scaled to controls: 0 for no effect and ±100 for the full control effect; nearly all actives have a fitted effect of over 55% in size
Target sequence (A8B2U2 whole entry, looked up): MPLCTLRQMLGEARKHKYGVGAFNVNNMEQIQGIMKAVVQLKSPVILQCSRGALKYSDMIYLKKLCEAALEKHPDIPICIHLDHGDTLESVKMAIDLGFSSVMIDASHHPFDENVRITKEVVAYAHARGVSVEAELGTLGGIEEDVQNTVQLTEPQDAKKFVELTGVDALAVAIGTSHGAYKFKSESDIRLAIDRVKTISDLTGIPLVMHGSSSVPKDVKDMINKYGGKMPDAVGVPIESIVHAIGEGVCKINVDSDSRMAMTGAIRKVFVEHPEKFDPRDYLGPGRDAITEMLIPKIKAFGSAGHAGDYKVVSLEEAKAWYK
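Giardia FBPA (40 nM reagent) was preincubated 10 min at RT with compound (up to 57.5 uM final), then substrate plus GAPDH/TPI/NAD/arsenate coupling system with diaphorase/resazurin was added; resorufin fluorescence (525/598 nm) was read after 20 min.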
Shiga toxin inh: Shiga toxin inhibition; Vero cells, Shiga toxin protein synthesis inhibition reporter; inhibition, % at 38.7 µM; hit rate 9.2% among 290,000; AID 2315; in the data active = inhibition mostly above about 28%, no sharp cut-off; inactive = mostly below about 43%; also: 0% is about no effect
An asterisk follows results filed as active; ? = inconclusive; . = no result given; + = active, no number; [ ] = another dose, or the depositor's remark. Unless noted, calls follow the shape of the dose curve; as a rule, active = well fitted curve in the direction sought with a large enough effect; inconclusive = small, poorly fitted or top-dose-only effect, or another doubt; inactive = no such curve, though single readings can be large; an effect the other way counts as inactive or inconclusive.

SMILES	LmPK inhibitor	CHX counter	Sm TGR block	TbPYK inhibitor	FBPA Giardia inh	Shiga toxin inh
Cc1ccc(C)c(-n2cc(-c3ccccc3)nc2SCC(=O)Nc2ccccc2)c1	.	.	0%	1%	.	.
COc1ccc(N(C(=O)c2ccccc2)S(=O)(=O)c2ccc3c(c2)n(C)c(=O)n3C)cc1	.	.	-1%	2%	.	.
COc1ccc(NC(=O)CCCn2nc(C)c3sc4ccccc4c3c2=O)cc1	.	.	5%	-6%	.	.
CC1=[N+](C)c2c(ccc3cccnc23)C1(C)C	-6%	-1	20%	-1%	2µM*	1
CCOc1ccccc1-c1ccc(C(=O)O)s1	.	44*	.	.	20%[89.2 µM]	+
COc1cccc(N2CCN(C(=O)c3ccc(CS(=O)c4cccc(Cl)c4)o3)CC2)c1 (stereo not drawn)	.	.	-32%	-1%	.	.
CCCOc1ccc(C2CC(=O)Nc3c2c(=O)n(C)c(=O)n3C)cc1OC (stereo not drawn)	.	.	7%	-1%	.	.
CCc1ccc(C(=O)Nc2cc(C)ccc2F)s1	-16%	70*	4%	3%	-23%	105*
C/C(=N\NC(=O)c1cccc(C)c1)c1cccc(NC(=O)c2ccco2)c1	0%	19*	3%	-7%	0%	32
CC1Cc2ccccc2N1C(=O)c1ccc2snnc2c1 (stereo not drawn)	2%	-5	-4%	12%	-1%	-20
Cc1ccccc1NC(=O)/C(C#N)=C/c1ccsc1	1%	25*	0%	7%	3%	37*
CN1CCN(c2ccc3c(c2)S(=O)(=O)c2ccccc2C3=O)CC1	.	.	.	-1%	.	.
O=C(CCc1ccccc1)NNC(=O)Nc1cccc(Cl)c1	-3%	17*	-6%	2%	-1%	36
Cc1cccn2cc(-c3c[nH]c4ccccc34)nc12	3%	41*	8%	3%	-18%	122*
O=C(CCC(=O)N1CCN(c2ccccc2F)CC1)N1CCN(c2ccccc2)CC1	2%	-2	-1%	2%	6%	-8
C[C@@H]1CN([C@H](C)CO)C(=O)c2c(c3ccccc3n2C)-c2ccccc2CO[C@@H]1CN(C)S(=O)(=O)c1cccs1	.	.	.	3%	.	.
Cc1ccc(C)c2[nH]c(=O)c(CN(CC3CCCO3)C(=S)NCc3ccco3)cc12 (stereo not drawn)	4%	-3	28µM*	-16%	-7%	-4
CC(=O)Nc1ccc(SCC(=O)c2cc(C)n(-c3ccccc3)c2C)cc1	-2%	45*	-5%	-6%	1%	86
CC(C)c1ccc(NC(=O)c2snc3ccc(Cl)cc23)cc1	-6%	39*	1%	1%	-12%	74*
Nc1n[nH]c(N)c1N=Nc1ccc(Cl)cc1Cl	3%	52*	2%	2%	-4%	38*
Cc1cc(CNC(=O)CC2C(=O)NCCN2Cc2ccccc2C(F)(F)F)on1 (stereo not drawn)	16%	2	35µM*	-1%	-23%	-4
COCCn1c(=O)c(-c2cccc(C#N)c2)nc2cnc(OCc3ccccc3)nc21	.	.	.	.	3%	.
Cc1cc(NS(=O)(=O)c2ccc(NC(=S)NC(=O)c3cccc(S(=O)(=O)N(C)C)c3)cc2)no1	-3%	-2	35µM*	-8%	-8%	-7
COc1cc(NC(=O)CCc2c(C)nc3nc(-c4cc(OC)cc(OC)c4)nn3c2C)cc(OC)c1	.	.	-5%	-5%	.	.
O=C(Nc1ccc2c(c1)OCCO2)N1CCN(c2ccc(F)cc2)CC1	0%	38*	-19%	-15%	19%	35*
SMILES	LmPK inhibitor	CHX counter	Sm TGR block	TbPYK inhibitor	FBPA Giardia inh	Shiga toxin inh
CC(C)(C)OC(=O)NCCCC1=CC2=CC(=O)C(C)(OC(=O)c3cnc4ccccc4n3)C(=O)C2=CO1 (stereo not drawn)	.	.	.	.	-19%	.
C=CC1=C(C(=O)O)N2C(=O)[C@@H](NC(=O)/C(=N\O)c3csc(N)n3)[C@H]2SC1 (stereo in doubt)	.	.	.	-9%	.	.
Cc1ccc(-c2csc(NC(=O)CCCc3cccs3)n2)cc1	-1%	-1	0%	1%	1%	2
O=C(c1cc(F)ccc1F)C1CCCN(C(=O)CCN2CCCCO2)C1 (stereo not drawn)	0%	17*	-2%	-1%	0%	23
O=C(Nc1ccc2c(c1)OCO2)C1CCN(Cc2cc3c(cc2O)OCO3)CC1	5%	2	2.8µM*	-1%	-23%	21
Cc1ccc(NC(=O)c2nc(S(C)(=O)=O)ncc2N(Cc2ccco2)Cc2ccco2)cc1	.	.	-4%	1%	.	.
COc1ccc(NC(=O)Nc2cc(NC(=O)Nc3ccc(OC)cc3)c(C)nc2C)cc1	-5%	-2	-2%	-2%	0%	9
O=[N+]([O-])c1nn(-c2ccccc2)n(O)c1=NCc1ccc2c(c1)OCO2	9%	30*	11%	-2%	-1%	54*
O=C1c2ccccc2-c2onc3ccc(NCCCn4ccnc4)c1c23	-25%	-2	20µM*	1%	-29%	-7
O=S(=O)(c1ccccc1)N(Cc1nc(-c2ccccc2)no1)C1CCCCC1	4%	6	-1%	-3%	0%	0
O=C(Nc1ccncc1)c1ccc2ncsc2c1	.	.	0%	-2%	.	.
CCOC(=O)c1c(N)n(-c2ccccc2CC)c2nc3ccccc3nc12	.	.	4%	5%	.	.
CCOC(=O)/C(=N\Nc1ccccc1)S(=O)(=O)c1ccccc1	7%	22	-9%	-2%	1%	25
COc1cccc(C2=NN(C(C)=O)C(c3cn(-c4ccccc4)nc3-c3cccs3)C2)c1 (stereo not drawn)	.	.	6%	-7%	.	.
Cc1ccc(NC(=O)NCC(c2ccccc2)N(C)C)cc1 (stereo not drawn)	0%	35*	15%	0%	6%	68*
COc1ccc(N2CC(NC(=O)C(=O)c3c[nH]c4ccccc34)CC2=O)cc1 (stereo not drawn)	.	.	0%	6%	.	.
Cc1cc(NC(=O)CSc2ccc(-c3nc4cc(C)c(C)cc4[nH]3)cn2)no1	0%	38*	3%	3%	2%	60*
COC(=O)c1ccc(C(=O)OC)c(NC(=S)N2CCCC(C)C2)c1 (stereo not drawn)	0%	-3	8%	6%	6%	-8
COc1cc(SC)ccc1C(=O)NCCOc1c(C)cc(C)cc1C	1%	-4	-26%	6%	-3%	-9
CCN(CC)C(=O)Cn1c(=O)n(CC2CCC(C(=O)NC)CC2)c(=O)c2sccc21 (stereo not drawn)	.	.	6%	-6%	.	.
Nc1ccccc1Nc1cc(-c2ccccc2)nn1-c1ccccc1	-3%	18*	-3%	-6%	-4%	48
Cc1cc(C)c(Cn2c3ccccc3c3cnn(CC(=O)N4CCCCCC4)c(=O)c32)c(C)c1	.	.	-7%	4%	.	.
Oc1cccc(/C=N/N=C/c2cccc(O)c2O)c1O	3%	30*	-32%	-13%	-15%	18
CC(C)CNC(=O)c1cc(-c2ccco2)on1	-9%	35*	5%	-1%	-1%	+
COc1ccc(-c2ccc(CCC(=O)O)o2)cc1	-9%	25*	2.8µM*	?	6%	41*
